hgDAF-12 ag: agonists of H. glycines DAF-12 nuclear receptor. activation, % at 6.8 µM. HEK293 GAL4-hgDAF12 UAS-luciferase reporter, agonist luminescence; normalized to butyrate control. 370,000 compounds, 1.8% hits;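 active = activation above a cutoff set at the mean of all screened compounds plus 3 SD, cut at about 10% in these data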
hcDAF-12 act: H. contortus DAF-12 activation, primary screen; HEK293 hcDAF-12 lit1-tk-luc reporter, luminescence; 0% DMSO, 100% Δ7-dafachronic acid; activation, % at 6.8 µM; 370,000 compounds, 1.4% hits;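 active = activation above the mean of all tested compounds plus 3 SD, cut at about 5.5% in these data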
GAA850 FXN act: frataxin GAA850 promoter activation | HEK293 lucGAA850 FXN promoter luciferase reporter, 24 h; percent of 10 µM SAHA response | activation, % at 6 µM | 360,000 compounds, 0.56% hits | AID 540364;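 active = activation above the average of all compounds screened plus 3 SD, cutoff fixed separately per campaign, cut at about 7.5% in these data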
ssDAF12 agonist: S. stercoralis DAF-12 activation, primary screen; HEK293 ssDAF-12/GRIP1 lit1-tk-luc reporter, luminescence; % of 3 µM dafachronic acid response; activation, % at 6.8 µM; 370,000 compounds, 1% hits; AID 652126;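 active = activation above the mean over all tested compounds plus 3 SD, cut at about 0.9% in these data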
DAX1 inh-1: NR0B1 (DAX1) inhibition. HEK293 Gal4-DAX1 luciferase reporter, luminescence. AID 504766. P51843. inhibition, % at 6.75 µM. 340,000 compounds, 0.99% hits;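 active = inhibition above the mean over all tested compounds plus 3 SD, cut at about 4.2% in these data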;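 also: inhibition shows as a rise in luminescence from relieved DAX1 repression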
Target sequence (P51843 207-470 limits assumed): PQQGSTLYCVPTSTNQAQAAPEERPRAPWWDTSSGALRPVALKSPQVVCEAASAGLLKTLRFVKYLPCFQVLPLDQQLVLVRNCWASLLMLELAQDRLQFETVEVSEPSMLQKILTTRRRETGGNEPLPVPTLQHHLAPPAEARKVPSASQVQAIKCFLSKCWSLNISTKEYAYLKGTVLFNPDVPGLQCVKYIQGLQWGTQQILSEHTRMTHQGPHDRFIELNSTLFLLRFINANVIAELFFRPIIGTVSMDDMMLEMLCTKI
DAX1 inh-2: DAX1 (NR0B1) inhibition, primary screen; 370,000 compounds, 1.1% hits; inhibition, % at 6.8 µM; HEK293T StAR-luciferase reporter, SF-1/DAX-1 repression relief;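 active = inhibition above the mean over all tested compounds plus 3 SD, cut at about 3.6% in these data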;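 also: higher inhibition means more luminescence from relief of DAX-1 repression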
hgDAF12 ag: confirmation of H. glycines DAF-12 agonists; shares compounds with hgDAF-12 ag; HEK293 GAL4-hgDAF12 luciferase reporter, agonist mode; percent of butyrate response; activation, % at 6.8 µM; 3,300 compounds, 80% hits; AID 743050;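 active = mean activation over triplicate wells above the hit cutoff derived from the earlier primary screen, cut at about 11% in these data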
LXRb DAF12 ctr: LXR-beta agonism as DAF-12 counter-screen; shares compounds with hgDAF-12 ag; HEK293 Gal4-LXR luciferase reporter, 24 h; activation, % at 6.8 µM; 3,300 tested, under 10 active; AID 743051;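 active = mean activation of the triplicate above a set limit carried over from the primary screen, none filed active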
Large screens that a line does not name were inactive (follow-up assays come after a bar, where shown). A selection: hits, their analogues and other compounds. The true share with any hit is near 4.5%.

Cc1ccc2oc(=O)c3cc(C(=O)NCCN4CCc5ccccc5C4)sc3c2c1	none
CC(C)(C)c1ccc(NC(=O)Nc2ccc(F)cc2)cc1	hgDAF-12 ag 15, DAX1 inh-2 3.6 (no result: DAX1 inh-1) | hgDAF12 ag 15 | LXRb DAF12 ctr inactive
CCCCCCCCN1CCS(=O)(=O)N(Cc2ccc(Cl)cc2)C(C(=O)OC)C1 (stereo not given)	none (no result: GAA850 FXN act, DAX1 inh-1)
O=C(Nc1ccn(Cc2ccccc2)n1)c1ccc(F)cc1	hgDAF-12 ag 17 | hgDAF12 ag 13 | LXRb DAF12 ctr inactive
Cc1ccccc1C(=O)NC(=S)Nc1ccc2[nH]c(=O)[nH]c2c1	none
CC(CN1CCCCC1)NC(=O)c1cc(-c2ccccn2)nc2ccc(Cl)cc12 (stereo not given)	none
Clc1ccccc1OCc1nc(-c2ccncc2)no1	none
CCOc1cc(/C=N/NC(=O)Nc2ccccc2)ccc1O	hgDAF-12 ag 13, hcDAF-12 act 6.1, ssDAF12 agonist 3.8 | hgDAF12 ag 11 | LXRb DAF12 ctr inactive
Cc1cccc(-c2nnc(-c3ccccc3)o2)c1	hgDAF-12 ag 13 | hgDAF12 ag 16 | LXRb DAF12 ctr inactive
C/C(=N\NC(=O)c1cc2ccccc2cc1O)c1ccc(C)o1	none
O=c1[nH]c2ccccc2c2ccccc12	none
CCCCNC(=O)C[C@H]1C[C@@]2(C(=O)OC)C(=C[C@H](C(C)(C)C)O[C@@H]2C)N(Cc2ccc(Cl)cc2Cl)C1=O	none (no result: GAA850 FXN act, DAX1 inh-1)
C=C1C(=O)[C@]23C[C@H]1CC[C@H]2[C@]1(C)CCC[C@@](C)(C(=O)OC)[C@H]1C[C@@H]3O	none (no result: GAA850 FXN act, DAX1 inh-1)
O=C1CCc2cc(S(=O)(=O)Nc3ccccc3F)ccc2N1	hgDAF-12 ag 25 | hgDAF12 ag inactive | LXRb DAF12 ctr inactive
Fc1cccc(Cl)c1CN1CCN(c2nc3ccccc3s2)CC1	hgDAF-12 ag 13 | hgDAF12 ag 11 | LXRb DAF12 ctr inactive
O=C1C[C@H](C(=O)Nc2ccc(Cl)cc2)[C@@H](c2ccccc2)O1	none (no result: GAA850 FXN act, DAX1 inh-1)
CC(C)(C)c1ccc(-c2nnc3n2N=C(c2ccc4ccccc4c2)CS3)cc1	none (no result: GAA850 FXN act, DAX1 inh-1)
COc1cccc(-c2noc(-c3cccnc3)n2)c1	hgDAF-12 ag 14, DAX1 inh-1 4.2 | hgDAF12 ag 15 | LXRb DAF12 ctr inactive
COc1cccc(NC(=O)Nc2ccc(C(C)(C)C)cc2)c1	hgDAF-12 ag 18 | hgDAF12 ag 11 | LXRb DAF12 ctr inactive
CC(C)(C)c1ccc(CC(=O)N2CCC2(C)C(=O)NS(=O)(=O)c2ccc(Cl)s2)cc1 (stereo not given)	none (no result: DAX1 inh-1)
Oc1oc(-c2ccccc2)nc1/C=N/c1ccccn1	hgDAF-12 ag 16 | hgDAF12 ag inactive | LXRb DAF12 ctr inactive
CC1=C(C(=O)N(C(C)C)C(C)C)CC(CC(=O)NC2CCCCC2)C(=O)N1Cc1ccc(F)cc1 (stereo not given)	none (no result: GAA850 FXN act, DAX1 inh-1)
NNC(=O)c1ccc2nc(-c3ccc(Br)cc3)cn2c1	hgDAF-12 ag 15 | hgDAF12 ag 18 | LXRb DAF12 ctr inactive
Cc1nc(C(C)NC(=O)c2cc(COc3ccc(C)c(C)c3)on2)c(C)s1 (stereo not given)	hgDAF-12 ag 13 | hgDAF12 ag 14 | LXRb DAF12 ctr inactive
Cc1cc(C(=O)NC2CCCN(Cc3ccc(Cl)cc3)C2)n(C)n1 (stereo not given)	none
O=C(OCC(=O)N1CCNC1=O)c1ccccc1Cl	none
O=C(O)c1ccc2nc(-c3ccccc3)sc2c1	none
COCCNC(=O)c1nc2ccccc2s1	none
C=CCN1C(=O)[C@@H](CC(=O)NCc2ccc(OC)c(OC)c2)[C@]2(C(=O)OCC)CCCCC/C=C/12	none (no result: GAA850 FXN act, DAX1 inh-1)
O=C(CCCN1CCOCC1)c1ccc2c(c1)OCCO2	hgDAF-12 ag 17 | hgDAF12 ag 14 | LXRb DAF12 ctr inactive
COc1ccc(NC(=O)c2cc(C)on2)cc1OC	none
COCCNC(=O)/C(C#N)=C/c1cc(C)n(C2CCCCC2)c1C	hgDAF-12 ag 20, DAX1 inh-2 4.0 | hgDAF12 ag inactive | LXRb DAF12 ctr inactive
CCOc1ccc(C(=O)Nc2cc(NC(=O)c3ccc(OCC)c(Cl)c3)cc(C(=O)O)c2)cc1Cl	none
COc1ccccc1/C=C/c1nc(C#N)c(N(C)C)o1	hgDAF-12 ag 15, hcDAF-12 act 5.8 | hgDAF12 ag 14 | LXRb DAF12 ctr inactive
O=C(Nc1cc(-c2ccccc2)[nH]n1)c1ccccc1	hgDAF-12 ag 14 | hgDAF12 ag 16 | LXRb DAF12 ctr inactive
COc1ccc(/C(N)=N/OC(=O)CCCN2C(=O)c3ccccc3C2=O)cc1OC	none
Brc1ccc(-c2noc(COc3ccc4c(c3)CCC4)n2)o1	none
COc1ccc(NC(=O)CN2C(=O)c3cccc4cccc2c34)c(OC)c1	none
Fc1ccc2cnc(-c3ccsc3)cc2c1	hgDAF-12 ag 14 (no result: GAA850 FXN act, DAX1 inh-1) | hgDAF12 ag inactive | LXRb DAF12 ctr inactive
COc1ccc(Cc2c(-c3ccc(OC)c(OC)c3)nc3c(C)cc(Br)cn23)c(C)c1	none (no result: GAA850 FXN act, DAX1 inh-1)
COc1cccc(-c2cc(C(=O)Nc3cccnc3)no2)c1	hgDAF-12 ag 15 | hgDAF12 ag 21 | LXRb DAF12 ctr inactive
Cc1cc(C(=O)COC(=O)c2cc(Cl)ccc2N)c(C)n1Cc1ccco1	hgDAF-12 ag 14, DAX1 inh-2 3.7 | hgDAF12 ag 13 | LXRb DAF12 ctr inactive
Cn1ccc2cc(OCc3ccccc3)ccc21	hgDAF-12 ag 22, ssDAF12 agonist 1.4, DAX1 inh-2 4.2 | hgDAF12 ag 15 | LXRb DAF12 ctr inactive
O=C(NCc1ccccc1)c1cc(-c2cccc(O)c2)on1	hgDAF-12 ag 18 | hgDAF12 ag 12 | LXRb DAF12 ctr inactive
O=C(Nc1ccccc1F)c1ccc2sc([C@@H]3O[C@H](CO)[C@H](O)[C@H](O)[C@H]3O)nc2c1	hgDAF-12 ag 14 (no result: DAX1 inh-1) | hgDAF12 ag inactive | LXRb DAF12 ctr inactive
O=C1c2cccn2CC2Cc3ccccc3N12 (stereo not given)	hgDAF-12 ag 15, hcDAF-12 act 6.5 (no result: GAA850 FXN act, DAX1 inh-1, DAX1 inh-2) | hgDAF12 ag 17 | LXRb DAF12 ctr inactive
Cc1cc(/C=C(\C#N)C(=O)O)c(C)n1C1CC1	none
CCOc1ccc(/C=N/NC(=O)Cc2cccs2)cc1	none (no result: DAX1 inh-1)

Source: PubChem (The Scripps Research Institute Molecular Screening Center)
